# Luciferase inh: inhibitors of firefly (Photinus pyralis) luciferase. P08659. purified P. pyralis luciferase, luminescence, biochemical. AID 1347043. 2.5% of 76,000 active. Potency, µM (titrated, usually from 115 µM), hits mostly inhibitors; note: nearly all actives have a fitted effect of over 65% in size
# Target sequence (P08659 whole entry, looked up): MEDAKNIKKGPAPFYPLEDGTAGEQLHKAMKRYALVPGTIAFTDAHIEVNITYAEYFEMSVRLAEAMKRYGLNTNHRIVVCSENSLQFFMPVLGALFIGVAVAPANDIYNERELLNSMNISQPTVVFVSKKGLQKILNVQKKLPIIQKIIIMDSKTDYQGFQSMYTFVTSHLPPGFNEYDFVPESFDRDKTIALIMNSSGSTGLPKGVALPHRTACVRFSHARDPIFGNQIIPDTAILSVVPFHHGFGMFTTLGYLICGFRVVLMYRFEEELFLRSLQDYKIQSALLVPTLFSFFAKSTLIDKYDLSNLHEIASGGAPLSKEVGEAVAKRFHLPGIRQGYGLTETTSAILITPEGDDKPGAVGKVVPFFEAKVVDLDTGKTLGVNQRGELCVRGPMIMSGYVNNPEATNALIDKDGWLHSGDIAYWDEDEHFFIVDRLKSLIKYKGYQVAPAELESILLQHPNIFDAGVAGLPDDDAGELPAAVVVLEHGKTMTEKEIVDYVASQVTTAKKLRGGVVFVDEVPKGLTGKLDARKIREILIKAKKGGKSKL
#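 Purified 10nM P. pyralis luciferase with 10uM D-luciferin and 10uM ATP in 50mM Tris acetate pH 7.5, 10mM Mg acetate, 0.01% Tween-20, 0.05% BSA. qHTS titration; luminescence read by CCD imager.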
# NPR1 antag: blocks ANP-stimulated signaling of human Npr1 receptor. P16066. Potency, µM (titrated, usually from 46.3 µM), inactives show at the top dose activity change, negative = inhibition, most hits filed as inhibitors. AID 1347048. HEK293 hNpr1 GloSensor cGMP, ANP-stimulated luminescence. 1.6% of 76,000 active; calls by dose curve; note: nearly all actives have a fitted effect of over 60% in size
#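 Compound pre-incubated 30 min at room temperature on GloSensor-loaded HEK293 cells stably carrying hNpr1 and the pGS-40F cGMP biosensor. Stimulation uses hNppA at 0.1 nM final; luminescence is taken at baseline and 20 min post-agonist.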
# HEK293 tox: cytotoxic compounds in HEK 293 cells; HEK 293 viability, ATP luminescence (CellTiter-Glo), 48-72 h; Potency, µM (series often up to 115 µM), inactives show at the top dose activity change, negative = cytotoxicity, most hits filed as inhibitors; 6.6% of 94,000 active; AID 1345083; note: nearly all actives have a fitted effect of over 60% in size
#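 CellTiter-Glo luminescence (cellular ATP) was read after 48 or 72 hr of compound exposure at 37 degree Celsius. Cells were HEK 293 plated at 250 cells/well.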
# 3T3 cytotox: NIH 3T3 cell cytotoxicity; NIH 3T3 viability, CellTiter-Glo ATP luminescence, 48-72 h; 4.3% of 94,000 active; Potency, µM (series often up to 96.7 µM), for inactives: at the highest dose activity change, negative = cytotoxicity, most hits filed as inhibitors; note: nearly all actives have a fitted effect of over 55% in size
#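 Mouse fibroblast NIH 3T3 cells, 400 per well, received compound via pintool and were incubated for 48 or 72 hr prior to CellTiter-Glo ATP luminescence measurement.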
# GPT2 inhibitor: inhibitors of human GPT2 alanine aminotransferase. Recombinant GPT2, coupled pyruvate oxidase/HRP Amplex Red fluorescence. Potency, µM (doses to about 57.7 µM), without a hit: top-dose activity change, negative = inhibition, actives largely listed as inhibitors. 0.25% of 100,000 active; note: nearly all actives have a fitted effect of over 60% in size
#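 Inhibition is scored from Amplex Red fluorescence generated when pyruvate oxidase and HRP act on pyruvate released by GPT2. Reactions contain 10ng/uL enzyme, 250uM a-KG and 2mM L-alanine and run 30 min at room temperature.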
# Active calls of the source: *; i = inactive; u = inconclusive; x = no result given; ! = not confirmed by another sample; [ ] = another dose, or the depositor's remark. Rows were chosen to be rich in hits. Some 10% of all compounds tested hit in one or more screens of this group. Unless noted, calls come from the whole dose curve; as a rule, active = well fitted curve in the direction sought with a large enough effect; inconclusive = small, poorly fitted or top-dose-only effect, or another doubt; inactive = no such curve, though single readings can be large; an effect the other way counts as inactive or inconclusive. % is set by controls: 0 for no effect and ±100 for the full control effect; potency is the fitted concentration of half-maximal effect.
SMILES,Luciferase inh,NPR1 antag,HEK293 tox,3T3 cytotox,GPT2 inhibitor
COc1cccc(-c2ccc(C(=O)NCCNC(=O)c3ccc4c(c3)OCO4)cc2)c1,x,x,79µM*,-27%,x
COc1ccc(C(=O)NC2CCN(c3cnn(CC4CC4)c(=O)c3)CC2)c(OC)c1,i,u,u,u,5%
COC1CN(c2cccc(F)c2)C12CCN(C(=O)COc1ccccc1)CC2 (stereo unspecified),i,-1%,89µM*,u,i
N[C@H]1CO[C@H]2[C@@H]1OC[C@@H]2n1cc(-c2ccccn2)nn1,i,-4%[70.6 µM],126µM*,u,u
Cc1cc2cc(-c3c(C)noc3C)nc(-c3cccc([S+](C)(=O)[O-])c3)c2o1,i,-21%[70.6 µM],u,11µM*,-12%[88.5 µM]
Cn1ccc2c(C(=O)NCCC(N)=O)nc(-c3ccccc3)cc21,i,2%[70.6 µM],-3%[172 µM],100µM*,i
CCC(=O)N1CCc2c(C(=O)NCc3cc(OC)ccc3OC)cccc21,i,-3%,u,-18%,-20%
COc1cc(-c2cn(C)c(=O)n3cc(COc4ccnn4C)nc23)ccn1,i,4%[70.6 µM],-23%[172 µM],u,u
CC(=O)N1CCN(C(=O)C2CCN(c3nccc(Nc4ccccc4Cl)n3)CC2)CC1,x,x,u,u,i
Cc1noc(-c2ccc3c(c2)OCO3)c1C(=O)NCc1cc(F)cc(F)c1,i,2%,32µM*,u,i
O=C(c1ccccc1F)N1CCn2c(nnc2C2CCNCC2)C1,x,x,4%,28µM*,i
COc1cccc2c1OCC(CNC(=O)CCn1nnc3ccccc31)C2 (stereo unspecified),i,5%,-19%,-18%,-2%[11.5 µM]
COc1ccc(NC(=O)C2=NO[C@@H]3CN(c4cccnc4)C[C@H]23)cc1,35µM*,u,u,u,i
CC1(COc2ccccc2)COc2ccc(C(=O)NCc3ccncc3)cc2N1 (stereo unspecified),i,u,u,u,i
CC(C)c1ccc(CNc2ncncc2-c2nc(-c3ccccc3)no2)cc1,i,-20%,-2%,-15%,-21%
O=C1NC2(CCCN(Cc3ccc(F)cc3)C2)COc2ccccc21 (stereo unspecified),i,16%,u,u,1%
CC(C)OCCCNC(=O)C1c2ccccc2C(=O)N(Cc2ccccc2)C12CCCC2 (stereo unspecified),i,-1%,u,-34%,-1%
CCCS(=O)(=O)N1CCC2(CC1)C(=O)N(c1cccc(F)c1)C2c1ccccc1 (stereo unspecified),x,x,25µM*,-27%,-1%
O=C(NCc1ccc(F)cc1)N1CC(Oc2ccc(-c3noc(-c4ccccc4)n3)cc2)C1,u,14µM*,u,u,-17%
O=C(c1cccnc1)N1CC(CO)C2(CCNCC2)C1 (stereo unspecified),i,3%,-6%,4%,-8%
COCC(=O)N1CCC(N2C(=O)c3c(c(C)nn3-c3ccccc3)C2C)CC1 (stereo unspecified),x,x,-20%,28µM*!,x
CC(=O)N1CC2(CCCN(Cc3cc4ccccc4[nH]3)C2)Cc2ccccc21 (stereo unspecified),x,x,u,25µM*,4%
COc1cc(=O)n2c(c1C(=O)Nc1ccc(N(C)C)cc1)CCCC2,35µM*,-5%,u,-30%,-5%
COc1ccc(-n2c(=O)c3c(n2Cc2ccccc2)CN(C(=O)C(C)C)CC3)cc1,i,-8%[70.6 µM],-4%[172 µM],10µM*,i
Cc1ccccc1-c1ccnc(-c2nnc(C)n2Cc2ccccc2)c1,i,-2%[70.6 µM],79µM*,u,-3%[88.5 µM]
SMILES,Luciferase inh,NPR1 antag,HEK293 tox,3T3 cytotox,GPT2 inhibitor
CCOc1ccc(C(=O)Nc2ccc3c(c2)CCC(=O)N3CC(C)C)cc1,i,u,28µM*,u,i
COc1ccc(-n2c(=O)c3c(n2Cc2ccccc2)CN(C(=O)C2CCC(OC)CC2)CC3)cc1 (stereo unspecified),i,1%,-6%,u,i
COc1ccccc1-c1ccc2ncc(Nc3cccnc3OC)n2n1,i,-14%[70.6 µM],u,u,i
COc1ccc(Nc2ccnc(N3CCC(NC(=O)C4CCCC4)CC3)n2)cc1,x,x,50µM*,u,-2%
COc1ccc(-c2ccnc3nc(-c4ccco4)nn23)c(F)c1,u,3%,u,1%,-10%
Cc1cccc(-n2nc(C)c(CCC(=O)N3CCSCC3)c2Oc2ccccc2)c1,i,-25%,45µM*,u,i
CC1(c2ccccc2)N(Cc2cccnc2)C(=O)OC12CCN(Cc1ccccc1O)CC2 (stereo unspecified),i,-22%,u,-24%,-9%
Cc1ccc(NC(=O)Nc2ccccc2)c(=O)n1CC(=O)NC1CCCCC1,i,0%,-9%,-10%,i
c1ccc(-c2ccccc2CN[C@@H]2C[C@@H]3CO[C@H](c4ccccc4)C[C@@H]3C2)cc1,x,x,u,18µM*,x
Cc1ccc(N)cc1O,x,x,x,x,11µM*
O=C(NCCc1ccccc1)N1CCCCC1c1noc(COCC2CC2)n1 (stereo unspecified),i,1%,u,-14%,i
CC1CCC2(CC1)OCC(C(=O)NCc1ccccc1)N2C(=O)c1ccc(Cl)c(Cl)c1 (stereo unspecified),i,0%,u,20µM*,-8%
Cc1cnn(-c2cc(N3CCC(n4cc(C5CCCC5)nn4)CC3)ncn2)c1,i,u,45µM*,u,-6%[11.5 µM]
O=C(CCc1ccccc1)N1CCCC2(C1)Nc1cccnc1NC2=NC1CCCC1 (stereo unspecified),i,-1%,u,u,-22%
CCN1CCCN(C(=O)Nc2ccc(C)c(C)c2)CC12CCOCC2,x,x,4%,0%,i
Cc1ccc(-c2cccc(CN3CCCC(NC(=O)NC4CCCC4)C3)c2)cc1Cl (stereo unspecified),x,x,5%,-18%,-3%
O=C(NCc1ccccc1)N1CC(Oc2cccc(-c3nc(-c4ccccc4)no3)c2)C1,i,-20%,18µM*,u,i
CCCN1CCCC2(Cc3ccccc3CN(C(=O)Cc3ccc(OC)cc3)C2)C1 (stereo unspecified),x,x,-28%,-10%,4%
Cc1ccc(NC(=O)N2CCc3c(c4cc(F)ccc4n3C)C2)cc1,u,-15%,u,u,u
CC(O)CNc1ccc(-c2nc(CCCc3ccccc3)no2)cn1 (stereo unspecified),45µM*,1%,u,u,u
CN(Cc1cc(C[C@@H]2C[C@H](NCc3ncc[nH]3)C2(C)C)no1)c1ccccc1,u,-3%[70.6 µM],63µM*,100µM*,3%[88.5 µM]
O=c1ccc(N2CCC(NS(=O)(=O)c3ccc(Cl)s3)CC2)nn1CC1CC1,i,u,u,u,i
CCCNC(=O)[C@@H]1Cc2c[nH]c3cccc(c23)[C@H](CC(C)C)N1,i,-2%[70.6 µM],50µM*,u,4%[88.5 µM]

# Bioassay records deposited in PubChem by National Center for Advancing Translational Sciences (NCATS).
